Most compounds without a hit are left out; they make up all but 2.3% or so of the library.
Nrf2 activator = Nrf2 pathway activation; 0.31% of 410,000 active; Potency, µM (titrated, usually from 46.1 µM), hits mostly activators; AREc32 ARE-luciferase reporter (MCF7-derived line), luminescence, 24 h; also: nearly all actives have a fitted effect of over 65% in size
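Cells of the AREc32 ARE-luciferase line are plated in OPTI-MEM containing 5% FBS and left overnight at 37 deg C. Compounds are pinned in, incubation continues 24 hr, and firefly luciferase signal is then measured.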
A549 tox = counter-screen for Nrf2 inhibitors: cytotoxicity in A549 cells | A549 ARE-Fluc cells, CellTiter-Fluor viability, 18-24 h | Potency, µM (titrated, usually from 46 µM), most hits filed as inhibitors | 0.16% of 390,000 active | AID 504648
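A549 ARE_Fluc cells in 5% FBS OPTI-MEM were exposed to compounds in concentration-response for 18-24 h at 37 deg C. Viability was read by CellTiter-Fluor fluorescence (Ex 405/Em 525) after 30 min, before the luciferase read.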
Nrf2 inh = Nrf2 pathway inhibition. A549 ARE-Fluc reporter, luciferase luminescence, 18-24 h. Potency, µM (series often up to 46 µM), most hits filed as inhibitors. 2.1% of 360,000 active. AID 504444; also: nearly all actives have a fitted effect of over 60% in size
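A549 ARE_Fluc cells, 5000/well, 5% FBS OPTI-MEM; compounds in dose-response, 18-24 h at 37 °C/5% CO2; CellTiter-Fluor viability read (Ex 405/Em 525), then BugLite luciferase luminescence = Nrf2 activity.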
IL2 activator = activates IL-2 in a cell-based reporter assay; IL-2 activation reporter assay, cell-based qHTS; stimulated with anti-CD3/CD4/CD28 beads; in transgenic mouse T cells; activation, % (series mostly up to about 46 µM); 0.065% of 360,000 active; AID 652025; in the data active = activation above about 50%; inconclusive = mostly about 30% to 49%
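EGFP and DsRed fluorescence is measured by plate cytometry in unstimulated transgenic mouse T cells exposed to compound for 60 minutes, then stimulated 18 hours at 37 degrees C with anti-CD3/anti-CD4 beads plus anti-CD28.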
Numbers stand for hits; [ ] = another dose, or the depositor's remark. Unless noted, calls follow the shape of the dose curve; as a rule, active = well fitted curve in the direction sought with a large enough effect; inconclusive = small, poorly fitted or top-dose-only effect, or another doubt; inactive = no such curve, though single readings can be large; an effect the other way counts as inactive or inconclusive.

Screening CCc1nnc(NC(=O)c2ccc(S(=O)(=O)N(CC)Cc3ccccc3)cc2)o1 returned Nrf2 activator inactive, A549 tox inactive, Nrf2 inh 20.6µM and IL2 activator inactive.
Screening S=c1[nH]c(=S)c2[nH]cnc2[nH]1 returned A549 tox inactive and Nrf2 inh inactive.
For Cc1cc(C)c2c(N)c(C(=O)c3ccc(Br)cc3)oc2n1 the results were Nrf2 activator 1.8µM, A549 tox inactive, Nrf2 inh inactive and IL2 activator inactive.
`CSc1ccc(CCNC(=O)Cn2nc(C)n3c(cc4sccc43)c2=O)cc1` gave Nrf2 activator inactive, A549 tox inactive and Nrf2 inh inactive.
O=C(NC1CCCc2c1cnn2-c1cc(F)cc(F)c1)c1ccncc1 (configuration not stated) was read as Nrf2 activator inactive, A549 tox inactive, Nrf2 inh inactive and IL2 activator inactive.
For CCOc1cc(C)c(Cl)cc1S(=O)(=O)NCc1ccco1 the results were Nrf2 activator inactive, A549 tox inactive and IL2 activator inactive.
For O=C(Nc1nc(-c2ccccc2)c(C(=O)c2ccccc2)s1)c1ccc(S(=O)(=O)N2CCCCC2)cc1 the results were Nrf2 activator inactive, A549 tox inactive, Nrf2 inh 15µM and IL2 activator inactive.
Screening CCC(C)NS(=O)(=O)c1ccc(S(=O)(=O)N(CC(=O)Nc2ccccc2)Cc2ccco2)cc1 (configuration not stated) returned Nrf2 activator inactive, A549 tox inactive, Nrf2 inh 13µM and IL2 activator inactive.
`Cc1ccn2c(Nc3ccc4c(c3)OCCO4)c(-c3ccc(C)o3)nc2c1` gave Nrf2 activator inactive, A549 tox inactive and Nrf2 inh inactive.
COc1ccc2nc(C)cc(N/N=C/c3cccc(OC)c3O)c2c1 was read as Nrf2 activator inactive, A549 tox inactive, Nrf2 inh inactive and IL2 activator inactive.
Screening Fc1ccc(CSc2nnc3ccccn23)c(Cl)c1 returned Nrf2 activator inactive, A549 tox inactive, Nrf2 inh inactive and IL2 activator inactive.
Screening CN(C)CCCNc1cc(O)c2ncccc2c1 returned Nrf2 activator inactive, A549 tox 10µM, Nrf2 inh 5.2µM and IL2 activator inactive.
Screening CC(C)(C)c1ccc(C(=O)Nc2cccc([N+](=O)[O-])c2)cc1 returned Nrf2 activator inactive, A549 tox inactive, Nrf2 inh inconclusive and IL2 activator inactive.
For Cc1cc(C)c(NC(=O)CSc2nncn3c2cc2oc(C)cc23)c(C)c1 the results were Nrf2 activator inactive, A549 tox inactive and Nrf2 inh inactive.
CCN1CCN(c2nc(-c3ccccn3)nc3ccccc23)CC1 was read as Nrf2 activator inactive, A549 tox inactive, Nrf2 inh inactive and IL2 activator inactive.
For C/C(=N/NC(=O)c1cccs1)c1ccco1 the results were Nrf2 activator 13µM, A549 tox inactive, Nrf2 inh inactive and IL2 activator inactive.
`CC(=O)Nc1ccc(S(=O)(=O)Oc2ccc(C(=S)N3CCC(O)CC3)cc2)cc1` gave Nrf2 activator inactive, A549 tox inactive, Nrf2 inh inconclusive and IL2 activator inactive.
`CC(=O)Nc1cc(OC(C)=O)c2nonc2c1OC(C)=O` gave Nrf2 activator inactive, A549 tox inconclusive, Nrf2 inh 15µM and IL2 activator inactive.
COc1cccc(/C=C/C(=O)c2ccc[nH]2)c1 was read as Nrf2 activator 16µM, A549 tox inactive, Nrf2 inh inconclusive and IL2 activator inactive.
Screening O=C(Nc1cccc(-c2nn3c(=O)cc(N4CCNCC4)nc3s2)c1)c1ccncc1 returned A549 tox inactive and Nrf2 inh inactive.
CN(C)c1ccc2nc3ccc(=[N+](C)C)cc-3sc2c1 was read as Nrf2 activator inactive, A549 tox inconclusive, Nrf2 inh 11.6µM and IL2 activator inactive.
Screening S=C(Nc1ccccc1)Nc1ccc(OCc2ccc(Cl)cc2Cl)cc1 returned Nrf2 activator inactive, A549 tox inactive, Nrf2 inh 18.4µM and IL2 activator inactive.
Nc1nc(SCc2ccc(Cl)cc2Cl)nc2nc3c(cc12)CCCC3 was read as Nrf2 activator inactive, A549 tox inactive, Nrf2 inh 23µM and IL2 activator 82.
`Nc1nc2ccccc2n1/N=C/c1cccnc1` gave Nrf2 activator inactive, A549 tox inactive, Nrf2 inh inconclusive and IL2 activator inactive.
For O=C(NNC(=O)c1ccc(F)cc1)c1ccncc1 the results were Nrf2 activator inactive, A549 tox inactive, Nrf2 inh inactive and IL2 activator inactive.
`Cc1csc(NC(=O)c2cc(-c3ccco3)nc3ccccc23)n1` gave Nrf2 activator 3.98µM, A549 tox inactive, Nrf2 inh inactive and IL2 activator inactive.
`CCCCCCNC(=O)CNC(=S)N(Cc1cccs1)C1CCCCC1` gave Nrf2 activator inactive, A549 tox inconclusive, Nrf2 inh 16µM and IL2 activator inactive.
Cc1cccc(NC(=O)Cn2c(=O)n(CC3CCC(C(=O)NCCc4ccccc4)CC3)c(=O)c3ccccc32)c1 (configuration not stated) was read as Nrf2 activator inactive, A549 tox inactive and Nrf2 inh inconclusive.
`Clc1ccc2c(c1)C1OCCC1C(c1ccco1)N2` (configuration not stated) gave Nrf2 activator 5.62µM, A549 tox inactive, Nrf2 inh inactive and IL2 activator inactive.
COc1cccc(-c2cc(C(=O)Nc3cc(Cl)ccc3O)on2)c1 was read as Nrf2 activator 7.9µM, A549 tox inactive and Nrf2 inh inactive.
`Cc1ccc(C)c(Nc2nn3c(=O)c4ccc(C(=O)NCc5cccs5)cc4nc3s2)c1` gave Nrf2 activator inactive and A549 tox inconclusive.
For Cc1ccc(S(=O)(=O)NCCc2nnc3ccc(SCc4ccccc4C)nn23)cc1 the results were Nrf2 activator inactive, A549 tox inactive and Nrf2 inh inconclusive.
Cc1ccc(OCCn2c(C3CC(=O)N(Cc4ccc(F)cc4)C3)nc3ccccc32)c(C)c1 (configuration not stated) was read as Nrf2 activator inactive, A549 tox inactive and Nrf2 inh 23µM.
For CCC(C)NC(=O)Nc1ccc(Br)cc1 (configuration not stated) the results were Nrf2 activator inactive, A549 tox inactive, Nrf2 inh inconclusive and IL2 activator inactive.
Screening COC(=O)c1c(NC(=O)/C=C/c2ccco2)sc2c1CCC2 returned Nrf2 activator 1.4µM, A549 tox inactive, Nrf2 inh inactive and IL2 activator inactive.
Screening O=c1oc(CCO)cc2ccc(C#Cc3ccsc3)cc12 returned Nrf2 activator 2.51µM, A549 tox inactive, Nrf2 inh inactive and IL2 activator inactive.
For COc1cccc(C2c3c(ncn(-c4cccc(C)c4)c3=N)Oc3ccc4ccccc4c32)c1 (configuration not stated) the results were A549 tox inactive and Nrf2 inh inactive.
`COc1ccccc1CNC(=O)CN1C(=O)CSc2ccc(S(=O)(=O)N(C)C)cc21` gave Nrf2 activator inactive, A549 tox inactive and Nrf2 inh inconclusive.
For CCOc1ccc(S(=O)(=O)Nc2nc3ccccc3nc2Nc2ccc(OC)cc2)cc1 the results were Nrf2 activator inactive, A549 tox inactive and Nrf2 inh 25.9µM.
